# Assay results reported in PubChem BioAssay (NCI).
# Compounds without any hit were thinned out: in the full panel of roughly 83,000, 20% have a hit.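 Single-concentration screen, 48 h exposure, 96-well plates. Endpoint: percent growth. Below 10 = active.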 A number with no mark means an inactive call. Calls of active or inactive are those of the source.
# Assays:
# Test in all cases: NCI-60 one-dose screen, 48 h (100 = growth as untreated, 0 = no growth, -100 = all killed)
# Settings in all cases: 10 µM unless noted
# [1] = test system: SK-MEL-2 melanoma
# [2] = test system: SN12C renal
# [3] = test system: UO-31 renal
# [4] = test system: TK-10 renal
# [5] = test system: ACHN renal
# [6] = test system: CAKI-1 renal
# [7] = test system: A498 renal
# [8] = test system: CCRF-CEM leukemia
# [9] = test system: MOLT-4 leukemia
# [10] = test system: SR leukemia
# [11] = test system: RPMI-8226 leukemia
# [12] = test system: OVCAR-8 ovarian
# [13] = test system: OVCAR-5 ovarian
# [14] = test system: OVCAR-4 ovarian
# [15] = test system: SK-OV-3 ovarian
# [16] = test system: IGROV1 ovarian
# [17] = test system: OVCAR-3 ovarian
# [18] = test system: HS 578T breast
# [19] = test system: NCI/ADR-RES ovarian
# [20] = test system: EKVX NSCLC
Structure (SMILES),growth [1],growth [2],growth [3],growth [4],growth [5],growth [6],growth [7],growth [8],growth [9],growth [10],growth [11],growth [12],growth [13],growth [14],growth [15],growth [16],growth [17],growth [18],growth [19],growth [20]
COc1c(C2CC(=O)Nc3c2cnn3Cc2ccco2)cc2c(c1OC)OCO2 (centres undefined),46.3%,32.5%,59.4%,73.9%,40.2%,36.9%,-2.53% (active),10.1%,1.51% (active),2.13% (active),-1.94% (active),18%,40.8%,39.2%,-9.03% (active),52.8%,-35.9% (active),30.4%,4.88% (active),
CCN(CC)CCCNc1cccc2c(SCc3ccccc3)ccnc12,114%,,-9.99% (active),63.7%,102%,58.8%,75.7%,-26.1% (active),-24.2% (active),-27.9% (active),-39.7% (active),89.9%,107%,104%,97.8%,-40.3% (active),36.8%,,42%,63.5%
COc1ccc(-c2nc(Nc3cc(C)[nH]n3)c3ccccc3n2)cc1,59.7%,40.1%,41%,53.3%,42.8%,15.9%,-18.1% (active),49.3%,69.8%,23.7%,50.7%,83.8%,59.8%,60.1%,53.1%,1.47% (active),52.2%,,74.3%,
COc1cc(C2CC(=O)Nc3c2cnn3Cc2ccco2)cc2c1OCCO2 (centres undefined),86.8%,91.3%,97%,102%,93.1%,96.9%,64.3%,111%,65.6%,8.04% (active),77.2%,101%,86.2%,94.3%,97.7%,,73.9%,,88.9%,
Oc1ccccc1/C=N/Nc1ccc2ccccc2n1,64.5%,61.8%,16.4%,62.8%,40.6%,15.3%,107%,10.7%,7.34% (active),8.32% (active),35.2%,33.2%,81%,-0.697% (active),43%,28.1%,8.79% (active),79.3%,22.9%,
Cc1ccc(NC(=O)c2sc3nc4c(cc3c2N)C(=O)CCC4)cc1C,37%,52.9%,56.6%,59.9%,52.2%,35.7%,-2.89% (active),13.6%,27.6%,22.9%,11.4%,31.6%,32.6%,76%,4.9% (active),23.9%,-10.2% (active),28.1%,10.9%,
C#Cc1nc2ccccc2c(=O)[nH]1,-21.9% (active),-41.3% (active),-72% (active),-42.3% (active),-69.2% (active),-86.4% (active),-61.5% (active),-17% (active),-21.4% (active),2.53% (active),-22.2% (active),-31.3% (active),-44.7% (active),-74.4% (active),49.6%,-66.2% (active),-82.3% (active),-4.79% (active),-2.94% (active),
Cc1ccc(S(=O)(=O)N(CCc2ccc(Cl)cc2)S(=O)(=O)c2ccc(C)cc2)cc1,75.3%,105%,70%,83.9%,95.2%,72.8%,115%,83.7%,66.5%,82.5%,76.9%,,106%,86.5%,85.2%,89.1%,95%,,87.9%,
CN1CCCCC1CCN1c2ccccc2Sc2ccc(Cl)cc21 (centres undefined),71.2%,71.8%,30.1%,69.3%,58.2%,59.9%,74.9%,39.3%,41%,-22.5% (active),56.5%,63%,91.8%,57.1%,59.1%,45.5%,81.6%,72.5%,72.9%,
COc1cc(OC)c(/C=C/c2cc[n+](C)c3ccccc23)c(OC)c1,-8.65% (active),10.7%,61%,53.4%,71.8%,67.1%,9.92% (active),7.13% (active),3.59% (active),-16.8% (active),-2.59% (active),-8.8% (active),49.4%,13.6%,-10.8% (active),6.79% (active),-26.6% (active),18.8%,91.3%,
CCCCNC(=O)NS(=O)(=O)c1ccc(N2N=C(c3cc(C)ccc3C)CC2c2cc(OC)c(OC)c(OC)c2)cc1 (centres undefined),54.9%,73.7%,32.2%,74.5%,63.6%,39%,34.6%,55.1%,30.9%,12.7%,28.3%,53.2%,95.9%,77.7%,68%,41.4%,53.3%,,30.3%,
O=C(/C=C/c1ccc(Cl)cc1)/C=C/c1cc2ccccc2[nH]c1=O,98.2%,62.8%,63.9%,119%,74%,108%,94.7%,2.35% (active),15.7%,1.79% (active),-22.2% (active),-11.5% (active),128%,84.1%,99.9%,78.8%,15.9%,91.2%,86%,
Cc1cc(Nc2nc(N3CCOCC3)nc3ccccc23)n[nH]1,51.5%,60.2%,35.4%,47.2%,32.8%,9.88% (active),-13.4% (active),65.6%,58.4%,10.8%,82.5%,104%,88.7%,52.5%,20.5%,30.9%,58.6%,,86.3%,
CC(=O)Oc1cc2cnc3c4cc(OC(C)=O)c(OC(C)=O)cc4ccc3c2cc1OC(C)=O,56.3%,14.6%,-2.09% (active),21.8%,15.3%,6.51% (active),-15.6% (active),-6.55% (active),-6.19% (active),-8.28% (active),12.8%,-22.1% (active),54.6%,-4.13% (active),26.9%,-12.8% (active),-3.27% (active),28.1%,13.3%,
COc1cc(C2C(C(=O)c3cccs3)=C(O)C(=O)N2CCN2CCOCC2)cc(OC)c1OC (centres undefined),102%,104%,97.3%,99.2%,102%,101%,84.8%,120%,129%,111%,108%,113%,108%,110%,109%,100%,102%,,107%,
CCCCCCCCCCCCCCCC[N+]1(CC)CCCC1,-59.2% (active),-16.7% (active),38.3%,-59.1% (active),9.99% (active),-41.8% (active),-9.64% (active),-67% (active),-67.3% (active),-39.9% (active),-54.7% (active),-42.5% (active),0.586% (active),-4.99% (active),-25.1% (active),-76% (active),-52.5% (active),-8.22% (active),85.8%,
Cc1nn(-c2nc3ccccc3[nH]2)c2c1C(c1ccc3c(c1)OCO3)CC(=O)N2 (centres undefined),52.9%,41.9%,22.7%,69.4%,31%,65.7%,-8.66% (active),12.1%,-48.5% (active),14%,-18.4% (active),36.9%,105%,65.1%,54.9%,21.3%,-24.3% (active),38.2%,50.3%,
